The list is not random: actives were taken first. Their share in the collection is about 5.4%.
FMDV inh: foot and mouth disease virus antiviral activity | FMDV antiviral cell-based qHTS | Potency, µM (titrated, usually from 57.9 µM), for inactives: top-dose activity change, negative = inhibition, usual class: inhibitors | hit rate 1.2% among 410,000 | AID 1159524; calls by dose curve; tested in HEK293T cells; also: read-out not given here; nearly all actives have a fitted effect of over 45% in size
Vaccinia Venus: inhibitors of vaccinia virus (Venus reporter); Vaccinia virus Venus reporter expression, fluorescence; Potency, µM (top dose mostly 36.5 µM), without a hit: top-dose activity change, negative = inhibition, actives largely listed as inhibitors; hit rate 0.46% among 330,000; AID 720580; calls by dose curve; tested in A549 cells; also: nearly all actives have a fitted effect of over 30% in size
MARV entry inh: blocks Marburg virus binding to or entry into cells | Marburg virus pseudotyped entry inhibition, cell reporter | Potency, µM (series often up to 37.8 µM), without a hit: at the top dose activity change, negative = inhibition, most hits filed as inhibitors | AID 540276 | hit rate 1.8% among 300,000; calls by dose curve; tested in HEK293 cells
Sm TGR inh: inhibitors of Schistosoma mansoni thioredoxin glutathione reductase; Q962Y6; purified TGR, DTNB reduction, TNB absorbance 405 nm; Potency, µM (highest dose often 114 µM), without a hit: top-dose activity change, negative = inhibition, usual class: inhibitors; hit rate 3% among 360,000; active = well fitted inhibition curve with a large enough effect; inconclusive = small, poorly fitted or top-dose-only effect; inactive = no such curve, though single readings can be large or run the other way; also: nearly all actives have a fitted effect of over 60% in size
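Kinetic colorimetric format: TGR-catalysed, NADPH-driven DTNB reduction monitored via TNB absorbance. Enzyme dispensed at 20 nM; compound exposure 15 min at room temperature before reaction start.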
Lassa entry inh: Lassa virus entry inhibition; Lassa virus pseudotype entry inhibition, cell reporter; Potency, µM (doses to about 37.9 µM), for inactives: at the top dose activity change, negative = inhibition, usual class: inhibitors; hit rate 1.2% among 300,000; calls by dose curve; tested in HEK293 cells; also: nearly all actives have a fitted effect of over 50% in size
Vaccinia mCherry: vaccinia inhibition (mCherry reporter) | AID 720579 | Potency, µM (highest dose often 36.5 µM), for the others: top-dose activity change, negative = inhibition, most hits filed as inhibitors | Vaccinia virus mCherry reporter infection, fluorescence | hit rate 0.63% among 310,000; calls by dose curve; tested in A549 cells; also: nearly all actives have a fitted effect of over 35% in size
An asterisk follows results filed as active; ! = not confirmed by another sample; [ ] = remark or other dose. % is scaled to controls: 0 for no effect and ±100 for the full control effect; potency is read from the fitted curve at half-maximal effect.

Screening COc1ccc(-c2cn3c(n2)sc2cc(C(=O)NCC(C)c4ccccc4)ccc23)cc1 (stereo unspecified) returned FMDV inh -10.2%, Vaccinia Venus -4.7%, Sm TGR inh 79.4µM*, Lassa entry inh -19.0%[46.1 µM] and Vaccinia mCherry -6.2%.
Screening CCOc1ccccc1Oc1c(C)oc2cc(OC(=O)c3ccco3)ccc2c1=O returned Vaccinia Venus -5.6%, MARV entry inh 0.2%, Sm TGR inh 35.5µM*, Lassa entry inh -22.0% and Vaccinia mCherry -10.1%.
`Cc1ccnc(NC(c2cc(C)ccc2O)c2ccc3cccnc3c2O)c1` (stereo unspecified) gave FMDV inh 0.0%, Vaccinia Venus -8.6%, MARV entry inh inconclusive, Sm TGR inh 0.355µM*, Lassa entry inh inconclusive and Vaccinia mCherry -6.9%.
Screening CCc1cccc(CC)c1NC(=O)c1c(C)oc2ccc(O)c(CN3CCN(C)CC3)c12 returned FMDV inh -19.0%, Vaccinia Venus -9.3%, MARV entry inh inconclusive, Sm TGR inh 5.8%, Lassa entry inh 6.1%[46.1 µM] and Vaccinia mCherry -3.3%.
COc1ccc2[nH]c(C)c(C(=O)CN(C)CC3OCCO3)c2c1 was read as FMDV inh 4.1%, Vaccinia Venus 4.1%, MARV entry inh 11.0%, Sm TGR inh 25.1µM*, Lassa entry inh 3.2% and Vaccinia mCherry -15.7%.
Screening C(=C\c1ccnc2ccccc12)/c1ccc(N2CCOCC2)cc1 returned Vaccinia Venus 178.5% and Vaccinia mCherry 163.2%.
For CN(C)S(=O)(=O)c1ccc(C(=O)NCCS(=O)(=O)N2CCN(c3ccccc3)CC2)cc1 the results were FMDV inh 1.8%, Vaccinia Venus -13.8%, Sm TGR inh -1.3%, Lassa entry inh 13.8%[46.1 µM] and Vaccinia mCherry -10.2%.
`C=CCc1ccccc1OCC(O)CNC` (stereo unspecified) gave FMDV inh -2.9%, Vaccinia Venus 5.6%, MARV entry inh 5.1%, Sm TGR inh 25.1µM*, Lassa entry inh 17.3% and Vaccinia mCherry -10.5%.
CCOC(=O)C1=C(O)/C(=C/c2cccc(OC)c2O)N=C1C was read as FMDV inh 12.7%, Vaccinia Venus 3.8%, MARV entry inh inconclusive, Lassa entry inh 4.9%[46.1 µM] and Vaccinia mCherry -10.1%.
CCN(CC)CCCN1C(=O)C(O)=C(C(=O)c2ccc(C)o2)[C@@H]1c1ccc(C)o1 was read as MARV entry inh 8.0%.
For Cc1cc2nc(-c3ccc(SCC(=O)Nc4ccc(S(=O)(=O)N5CCCC5)cc4)nc3)[nH]c2cc1C the results were FMDV inh 0.0%, Vaccinia Venus -3.8%, MARV entry inh 11.6µM*, Sm TGR inh 2.1%, Lassa entry inh inconclusive and Vaccinia mCherry -17.5%.
CN1CCC(OC2c3ccccc3CCc3ccccc32)CC1 was read as FMDV inh -24.3%, Vaccinia Venus -27.3% and Vaccinia mCherry inactive.
Screening CCC(=O)N1CC(=O)Nc2ccc(C)cc2C1c1ccc(F)cc1 (stereo unspecified) returned FMDV inh -24.9%, Vaccinia Venus 1.6%, MARV entry inh 25.3%[46.1 µM], Sm TGR inh 3.5%, Lassa entry inh -10.5%[46.1 µM] and Vaccinia mCherry inactive.
`O=C(CNCCc1ccc(Cl)cc1)Nc1ccc(C(=O)N2CCCCC2)cc1` gave FMDV inh -15.6%, Vaccinia Venus -14.8%, MARV entry inh 11.2µM*, Sm TGR inh -1.2%, Lassa entry inh inconclusive and Vaccinia mCherry 43.0%.
Screening O=S(=O)(/N=C(/Sc1ccccc1)c1ccccc1)c1ccc(Cl)cc1 returned Vaccinia Venus -18.6% and Vaccinia mCherry -14.1%.
For O=C(/C=C/c1ccccc1)NC(NC(=S)Nc1cccc(Cl)c1)C(Cl)(Cl)Cl (stereo unspecified) the results were FMDV inh -19.4%, MARV entry inh inconclusive, Sm TGR inh 1.2% and Lassa entry inh 9.2µM*.
CCN(CC(=O)Nc1cccc(C(C)=O)c1)S(=O)(=O)c1ccc(OC)cc1 was read as FMDV inh inconclusive, Vaccinia Venus -5.8%, MARV entry inh inconclusive, Sm TGR inh inconclusive and Lassa entry inh -5.6%.
Screening CCCCCC(=O)N/N=C/c1ccc([N+](=O)[O-])o1 returned FMDV inh -11.3%, MARV entry inh inconclusive, Sm TGR inh 39.8µM* and Lassa entry inh inconclusive.
Screening O=C(c1cnn2c(C(F)F)cc(-c3ccccc3)nc12)N1CCN(Cc2ccc3c(c2)OCO3)CC1 returned FMDV inh 28.2µM*, Vaccinia Venus -27.5%, MARV entry inh inconclusive, Sm TGR inh -28.0%, Lassa entry inh -28.5% and Vaccinia mCherry inconclusive.
c1coc(CNc2nc(N3CCCCC3)nc3ccccc23)c1 was read as FMDV inh -5.8%, Vaccinia Venus inconclusive, MARV entry inh inconclusive, Sm TGR inh inconclusive, Lassa entry inh inconclusive and Vaccinia mCherry -29.4%.
For CC(=O)N1CCc2c(sc(NC(=O)c3ccc([N+](=O)[O-])o3)c2C(N)=O)C1 the results were FMDV inh -2.0%, Vaccinia Venus 5.01µM* and Vaccinia mCherry 1.78µM*.
For COc1ccc2[nH]cc(CCNc3ncncc3-c3ccc4c(c3)OCO4)c2c1 the results were FMDV inh 20µM*.
For COc1ccc(NC(=O)C2CCN(S(=O)(=O)c3cc(-c4noc(C)n4)ccc3C)CC2)cc1 the results were FMDV inh 0.0%, Vaccinia Venus -13.2%, Sm TGR inh 4.1%, Lassa entry inh 16.2%[46.1 µM] and Vaccinia mCherry -14.9%.
Screening Cc1ccccc1Oc1cc(-n2ncc(Cl)c(Cl)c2=O)ncn1 returned FMDV inh 4.47µM*, Vaccinia Venus 10µM*, MARV entry inh inconclusive, Sm TGR inh 2µM*, Lassa entry inh inconclusive and Vaccinia mCherry inconclusive.
Screening COC(=O)c1nn(-c2ccc3c(c2)OCO3)cc1O returned FMDV inh 5.6%, MARV entry inh -12.3%, Sm TGR inh 13.7% and Lassa entry inh inconclusive.
NC(=O)c1ccc2nc(NC(=O)c3ccc(N)cc3)sc2c1 was read as FMDV inh 13.0%, Vaccinia Venus -18.7%, MARV entry inh inconclusive, Sm TGR inh -4.8%, Lassa entry inh inconclusive and Vaccinia mCherry -3.5%.
`O=C(CCO)c1ccc(O)cc1` gave FMDV inh -2.8%, Vaccinia Venus -1.7%, Sm TGR inh 17.8µM* and Vaccinia mCherry -4.9%.
`O=C(CSc1nc2ccccc2n1Cc1cccc(C(F)(F)F)c1)NCc1ccccc1` gave FMDV inh -19.4%, Vaccinia Venus -14.4%, Sm TGR inh 2.5%, Lassa entry inh 10.3%[46.1 µM] and Vaccinia mCherry -26.3%.

Bioassay records deposited in PubChem by National Center for Advancing Translational Sciences (NCATS).
